Whole data set: some 18,000 sequences, median “TetR repression strength (sort-seq, GFP reporter)” near 0.23, cut for the highest 2% near 0.68. Shown is part of a subset that was picked to be rich in the highest values.

This experiment deals with TetR (class B, Tn10) (UniProt P04483). The experiment is described as follows: TetR repression strength (sort-seq, GFP reporter) (relative to tetO2 = 1); higher = stronger repression. The conditions noted are these: E. coli. The method in brief: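 Repression strength is the top bin index plus one minus the read-weighted mean bin, relative to the unaltered operator's value. A low-copy library in E. coli SIG10-MAX randomized eight operator positions between a constitutive promoter and sfGFP, with TetR expressed constitutively; cells grew 5 h at 37 °C in LB with 50 µg/mL chloramphenicol and 10^6 were FACS-sorted into 13 bins that were each Illumina-sequenced. Three independent transformations were averaged, keeping only members with ≥30 reads in all replicates and CV ≤0.5.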
TetR (class B, Tn10), sequence (P04483 whole entry): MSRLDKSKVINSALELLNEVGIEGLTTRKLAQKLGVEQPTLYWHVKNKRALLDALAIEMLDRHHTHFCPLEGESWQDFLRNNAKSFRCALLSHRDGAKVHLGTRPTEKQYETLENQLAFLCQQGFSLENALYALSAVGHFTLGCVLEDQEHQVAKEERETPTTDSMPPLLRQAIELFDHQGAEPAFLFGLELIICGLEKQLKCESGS
In the case of TCCCGTGGAGTGCCTGAGA, the TetR repression strength was 0.0904.

On to TCCCGATAAGTGATAGAGA, for which the TetR repression strength worked out at 0.733.

TCCCTGTCAGTACAGGAGA displayed a TetR repression strength of 0.118.

TCCCTGATAGTCTTGGAGA registered a TetR repression strength of 0.231.

Turning to TCCCCGAGAGTGCTGGAGA, the TetR repression strength worked out at 0.252.

For TCCCTCCCAGTGGAAGAGA, the TetR repression strength was 0.491.

On to TCCCACTCAGTATGTGAGA, for which the TetR repression strength came to 0.108.

In the case of TCCCCCATAGTCGACGAGA, the TetR repression strength worked out at 0.825.

With TCCCCGTCAGTAGGCGAGA, the TetR repression strength came to 0.243.

TCCCGGTTAGTTGAGGAGA gave a TetR repression strength of 0.12.

For TCCCACGAAGTGCCTGAGA, the TetR repression strength turned out to be 0.486.

TCCCTGAAAGTATACGAGA gave a TetR repression strength of 0.205.

In the case of TCCCGCGGAGTGGTTGAGA, the TetR repression strength amounted to 0.768.

TCCCAGAAAGTCAATGAGA came in with a TetR repression strength of 0.289.

The sequence TCCCGCGAAGTAAGCGAGA displayed a TetR repression strength of 0.151.

In turn, TCCCTACAAGTGGATGAGA yielded a TetR repression strength of 0.221.

Sequence TCCCACGGAGTCGCGGAGA had a TetR repression strength of 0.172.

TCCCACCGAGTTTTTGAGA had a TetR repression strength of 0.46.

TCCCTGAGAGTGCTGGAGA yielded a TetR repression strength of 0.564.

On to TCCCATCTAGTGTGGGAGA, for which the TetR repression strength stood at 1.06.

For TCCCTTACAGTTCCAGAGA, the TetR repression strength worked out at 0.363.

As for TCCCCACCAGTGTCAGAGA, the TetR repression strength came out at 0.334.

On to TCCCTATCAGTGATGGAGA, for which the TetR repression strength is 0.999.

TCCCGGGAAGTCTGGGAGA displayed a TetR repression strength of 1.24.

In the case of TCCCATGGAGTCGGTGAGA, the TetR repression strength worked out at 0.0966.

The sequence TCCCTGCCAGTCTGCGAGA returned a TetR repression strength of 0.24.

Sequence TCCCGTCCAGTGCTTGAGA had a TetR repression strength of 0.915.

TCCCCTTGAGTTACCGAGA: the TetR repression strength came to 0.307.

The sequence TCCCCACCAGTGGATGAGA displayed a TetR repression strength of 1.05.

TCCCAGGTAGTGGCGGAGA came in with a TetR repression strength of 0.176.

Take TCCCGTTGAGTGTTTGAGA: the TetR repression strength was 0.13.

With TCCCGGTAAGTATTCGAGA, the TetR repression strength was 0.175.

TCCCCCGGAGTAGAGGAGA returned a TetR repression strength of 0.187.

On to TCCCACTGAGTGAGAGAGA, for which the TetR repression strength came to 0.473.

As to TCCCTAGGAGTACGCGAGA, the TetR repression strength was determined as 0.226.

As to TCCCACCCAGTCAATGAGA, the TetR repression strength came out at 0.783.

Regarding TCCCGGTGAGTCAAAGAGA, the TetR repression strength amounted to 0.338.

As to TCCCAGTGAGTGTCGGAGA, the TetR repression strength worked out at 0.183.

The sequence TCCCGTCTAGTGCGTGAGA gave a TetR repression strength of 0.0665.

Regarding TCCCGGTAAGTAACGGAGA, the TetR repression strength stood at 0.201.

Take TCCCCGAAAGTGACCGAGA: the TetR repression strength turned out to be 1.21.

The sequence TCCCACCGAGTGTTGGAGA gave a TetR repression strength of 0.286.

On to TCCCCTTCAGTAGCGGAGA, for which the TetR repression strength is 0.344.

In turn, TCCCTCTCAGTGATGGAGA registered a TetR repression strength of 0.546.

The sequence TCCCGCTTAGTTAGGGAGA showed a TetR repression strength of 1.02.

Consider TCCCGATGAGTTAAGGAGA, for which the TetR repression strength is 0.797.

TCCCTATCAGTAAGTGAGA: the TetR repression strength was determined as 0.545.

The sequence TCCCTATCAGTGGCGGAGA displayed a TetR repression strength of 0.715.

With TCCCCGATAGTCGACGAGA, the TetR repression strength came to 0.0424.

For the sequence TCCCCTATAGTGCTAGAGA, the TetR repression strength turned out to be 0.285.

TCCCTATCAGTGGTCGAGA showed a TetR repression strength of 0.532.

TCCCGGGGAGTTACGGAGA registered a TetR repression strength of 0.447.

In turn, TCCCGTTCAGTATGGGAGA yielded a TetR repression strength of 0.106.

Sequence TCCCGATAAGTGGCTGAGA returned a TetR repression strength of 0.523.

Sequence TCCCTCTCAGTTACTGAGA gave a TetR repression strength of 0.703.

The sequence TCCCGAGCAGTGAGTGAGA displayed a TetR repression strength of 0.507.

On to TCCCCTAGAGTCGATGAGA, for which the TetR repression strength came out at 0.271.

Consider TCCCTTTCAGTGATGGAGA, for which the TetR repression strength turned out to be 0.574.

Take TCCCGATCAGTTAGGGAGA: the TetR repression strength was found to be 0.313.

Turning to TCCCGTCAAGTTCATGAGA, the TetR repression strength amounted to 0.15.

As to TCCCATTCAGTGATAGAGA, the TetR repression strength worked out at 0.707.

TCCCGGGCAGTACAAGAGA registered a TetR repression strength of 1.05.

For TCCCTGCTAGTGGGGGAGA, the TetR repression strength worked out at 0.0729.

With TCCCTTCAAGTTTCAGAGA, the TetR repression strength worked out at 0.837.

In turn, TCCCTAATAGTCCTCGAGA returned a TetR repression strength of 0.385.

On to TCCCTGGGAGTTATAGAGA, for which the TetR repression strength stood at 0.354.

TCCCCAGCAGTGGGCGAGA returned a TetR repression strength of 0.125.

For the sequence TCCCGTCAAGTGTCCGAGA, the TetR repression strength was found to be 0.279.

For the sequence TCCCGTGCAGTGCTAGAGA, the TetR repression strength amounted to 0.38.

In turn, TCCCCGGGAGTGTGGGAGA gave a TetR repression strength of 0.207.

Regarding TCCCGGGCAGTTCAAGAGA, the TetR repression strength was found to be 0.417.

The sequence TCCCGAGCAGTGCAGGAGA gave a TetR repression strength of 0.226.

In turn, TCCCTAGTAGTAGCTGAGA displayed a TetR repression strength of 0.307.

Sequence TCCCTTTCAGTTATTGAGA showed a TetR repression strength of 0.55.

Regarding TCCCAGGGAGTGGGCGAGA, the TetR repression strength is 0.312.

For the sequence TCCCCCTAAGTGATAGAGA, the TetR repression strength came to 0.442.

TCCCCTGAAGTCTTCGAGA: the TetR repression strength came to 0.

TCCCAGGCAGTTGAAGAGA: the TetR repression strength came out at 0.182.

The sequence TCCCAGCTAGTGATTGAGA returned a TetR repression strength of 0.306.

In turn, TCCCTTTCAGTCGAGGAGA gave a TetR repression strength of 0.369.

TCCCGTCGAGTTCCGGAGA: the TetR repression strength is 0.977.

In turn, TCCCTCGAAGTAGGGGAGA came in with a TetR repression strength of 0.154.

Consider TCCCTCTCAGTTGTTGAGA, for which the TetR repression strength amounted to 0.357.

TCCCTAGCAGTAGTAGAGA gave a TetR repression strength of 0.681.

For TCCCCCCTAGTTGTGGAGA, the TetR repression strength worked out at 0.213.

In turn, TCCCGAATAGTGAGGGAGA returned a TetR repression strength of 0.127.

For TCCCTAGTAGTGCTTGAGA, the TetR repression strength turned out to be 0.594.

Consider TCCCACTGAGTTGGAGAGA, for which the TetR repression strength stood at 0.16.

Regarding TCCCTATAAGTTATTGAGA, the TetR repression strength is 0.433.

The sequence TCCCAGGGAGTGGAAGAGA had a TetR repression strength of 0.235.

As to TCCCGCAGAGTTAGAGAGA, the TetR repression strength came to 0.5.

TCCCGATGAGTCAGGGAGA had a TetR repression strength of 0.174.

Regarding TCCCTATCAGTGCTCGAGA, the TetR repression strength was 0.993.

Regarding TCCCATCTAGTCCGTGAGA, the TetR repression strength is 0.174.

Turning to TCCCGTGCAGTAATCGAGA, the TetR repression strength is 0.749.

Take TCCCAGTGAGTCTTTGAGA: the TetR repression strength was 0.339.

TCCCTGTGAGTTCGGGAGA gave a TetR repression strength of 0.369.

As for TCCCAATCAGTAACTGAGA, the TetR repression strength was determined as 0.278.

Sequence TCCCGTAGAGTGCAAGAGA had a TetR repression strength of 0.396.

Sequence TCCCAGAAAGTCGGGGAGA showed a TetR repression strength of 0.0115.

Sequence TCCCACCGAGTGATAGAGA had a TetR repression strength of 1.21.

For the sequence TCCCGTTGAGTATTTGAGA, the TetR repression strength worked out at 0.329.

As to TCCCGTTCAGTGAGAGAGA, the TetR repression strength is 0.516.

On to TCCCCTTAAGTCGAGGAGA, for which the TetR repression strength was 0.157.

The sequence TCCCGGTCAGTAGGCGAGA registered a TetR repression strength of 1.01.

Regarding TCCCGAGCAGTGAAAGAGA, the TetR repression strength was determined as 0.755.

For TCCCCCACAGTGTAAGAGA, the TetR repression strength was 0.183.

The sequence TCCCACGAAGTAGGGGAGA yielded a TetR repression strength of 0.104.

The record behind these values is a collection of fitness landscapes (doi:10.1038/s41467-024-54723-y).
